Experimental data reported in the supplement of paper PMC9877034.
Counter-ions that a name gives are not always drawn. Over roughly 1,000 compounds, “cFRET/donor change relative to DMSO, normalised to beta-lapachone positive control (supercomplex I-IV assembly)” has its median near 0.18; the lowest 2% begin near -1. The sample holds the lowest values, similar compounds and a random draw of the others, so the mix is not that of the screen.

Each compound was assayed on C2C12 (NDUFB8-AcGFP / COX8A-DsRed-Monomer FRET reporter) (assay: cFRET/donor change relative to DMSO, normalised to beta-lapachone positive control (supercomplex I-IV assembly) (fraction of beta-lapachone effect); higher = more respiratory supercomplex assembly). Settings: 40 µM; 24 h.
Description: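 Cells were treated with 40 uM compound for 24 h and imaged on an IN Cell Analyzer 6000. Corrected FRET was divided by donor signal (cFRET/donor) and measured in two replicate experiments. The score is (mean cFRET/donor of compound - mean DMSO) / (mean beta-lapachone 40 uM - mean DMSO). Compounds flagged for prominent cell death, abnormal morphology or decreased cell number were excluded.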

Compared with CC[N+](CC)(CC)CCOc1ccc(/C=C/c2ccccc2)cc1, CN(CCCOc1ccc(Cc2ccccc2)cc1)CCC(=O)O is higher in cFRET/donor change: 0.391 for the first, 0.52 for the second.

Going from OCCN1CCN(CCCN2c3ccccc3Sc3ccc(Cl)cc32)CC1 [Perphenazine] to O=c1n(CCCN2CCN(c3cccc(Cl)c3)CC2)nc2ccccn12 [Trazodone hydrochloride], the cFRET/donor change rises from 0.48 to 0.586.

Going from CN1CCC[C@@H]1Cc1c[nH]c2ccc(CCS(=O)(=O)c3ccccc3)cc12 [Eletriptan hydrobromide] to COC(=O)C1=C(C)NC(C)=C(C(=O)OC2CCCN(Cc3ccccc3)C2)C1c1cccc([N+](=O)[O-])c1 (stereo unspecified) [Benidipine hydrochloride], the cFRET/donor change rises from 0.314 to 0.367.

Going from c1ccc(C2CN3CCSC3=N2)cc1 (single isomer, unassigned; (-)) [(-)-Tetramisole hydrochloride] to CN1CCc2cc(Cl)c(O)cc2[C@@H](c2ccccc2)C1, the cFRET/donor change rises from 0.472 to 0.549.

Compared with N#CC(=C(/N)Sc1ccccc1N)/C(C#N)=C(/N)Sc1ccccc1N, CN1Cc2c(N)cccc2C(c2ccccc2)C1 (stereo unspecified) [Nomifensine maleate] is lower in cFRET/donor change: 1.14 for the first, -0.996 for the second.

Compared with CCOC(=O)[N-]c1c[n+](N2CCOCC2)no1 [Molsidomine], Cn1c(=O)c(-c2c(Cl)cccc2Cl)cc2cnc(Nc3ccc(N4CCOCC4)cc3)nc21 is lower in cFRET/donor change: 0.0144 for the first, -0.227 for the second.

Going from CCc1cncnc1N1CCN(Cc2nc3ccc(C(F)(F)F)cc3[nH]2)CC1 to Clc1ccc(N2CCN(Cc3cc4ccccn4n3)CC2)cc1, the cFRET/donor change rises from 0.351 to 0.359.

Going from CN(C)CCCc1cc(C(=O)Nc2ccc(-c3ccncc3)cc2)ccc1O to O=C(CCc1ccncc1)NNC(=O)N1Cc2ccccc2Oc2ccc(Cl)cc21, the cFRET/donor change rises from 0.377 to 0.597.

First: OC(CCN1CCCCC1)(c1ccccc1)C1CC2C=CC1C2 (stereo unspecified) [Biperiden hydrochloride]
Second: O=C(CCCCCN1CCN(c2ccccc2-c2ccccc2)CC1)NC1CCCc2ccccc21 (stereo unspecified) [LP 12 hydrochloride hydrate]
The cFRET/donor change of the first is lower: 0.472 for the first, 1.51 for the second.

Going from CCCCCCCCCCCCCCCCCCN(CCCCCCCCCCCCCCCCCC)CCCN(CCO)CCO [Avridine] to CCN(CC)CCCC(C)Nc1c2ccc(Cl)cc2nc2ccc(OC)cc12 (stereo unspecified) [Quinacrine dihydrochloride], the cFRET/donor change falls from 0.401 to -4.52.

Going from O=c1ccc2ccc(O)c(O)c2o1 [Daphnetin] to O=Nc1ccc2oc(=O)ccc2c1 [6-Nitroso-1,2-benzopyrone], the cFRET/donor change falls from 0.438 to -1.07.

Compared with CC(C)c1c(C(=O)Nc2ccccc2)c(-c2ccccc2)c(-c2ccc(F)cc2)n1CC[C@@H](O)C[C@@H](O)CC(=O)O [Atorvastatin calcium salt trihydrate], CC(C)(C)NC(=O)[C@@H]1CN(Cc2cccnc2)CCN1C[C@@H](O)C[C@@H](Cc1ccccc1)C(=O)N[C@H]1c2ccccc2C[C@H]1O [Indinavir sulfate salt hydrate] is higher in cFRET/donor change: -0.0539 for the first, 0.0944 for the second.

Compared with NS(=O)(=O)c1ccc(-n2nc(C(F)(F)F)cc2-c2ccc(Cl)cc2)cc1, C[C@H](c1ccc(F)cc1CCCC(=O)O)N(c1cc(F)ccc1F)S(=O)(=O)c1ccc(Cl)cc1 is higher in cFRET/donor change: 0.219 for the first, 0.476 for the second.

Going from Cc1cn(C2C=CC(CO)O2)c(=O)[nH]c1=O (stereo unspecified) [2',3'-didehydro-3'-deoxythymidine] to O=C(O[C@@H]1C[C@@H]2C[C@H]3C[C@H](C1)N2CC3=O)c1c[nH]c2ccccc12 [Dolasetron mesylate hydrate], the cFRET/donor change falls from 0.515 to 0.115.

Compared with COc1ccc(S(=O)(=O)Nc2nc(-c3cccc([N+](=O)[O-])c3)cs2)cc1OC, COc1cc(NS(C)(=O)=O)ccc1Nc1c2ccccc2nc2ccccc12 [Amsacrine hydrochloride] is lower in cFRET/donor change: 0.458 for the first, 0.257 for the second.

Going from O=C1c2c(O)ccc(O)c2C(=O)c2c(NCCNCCO)ccc(NCCNCCO)c21 [Mitoxantrone] to O=C1c2ccccc2C(=O)c2c(NCCc3ccc(O)cc3)ccc(NCCc3ccc(O)cc3)c21, the cFRET/donor change falls from 0.111 to -1.29.

Compared with CC(NCCc1ccc(O)cc1)C(O)c1ccc(O)cc1 (stereo unspecified) [Ritodrine hydrochloride], COc1ccc2cccc(CCNC(C)=O)c2c1 [Agomelatine] is higher in cFRET/donor change: -0.0849 for the first, 0.0655 for the second.

First: CCOc1nc2cccc(C(=O)OC(C)OC(=O)OC3CCCCC3)c2n1Cc1ccc(-c2ccccc2-c2nn[nH]n2)cc1 (stereo unspecified) [Candesartan cilexetil]
Second: CCc1cccc(N(C)C(=N)Nc2cccc3ccccc23)c1
The cFRET/donor change of the first is higher: 0.942 for the first, 0.203 for the second.

First: O=C1NCCc2[nH]c(-c3ccncc3)cc21
Second: O=C1CCC(c2ccc(-n3ccnc3)cc2)=NN1 [Imazodan]
The cFRET/donor change of the first is lower: -0.0657 for the first, 0.0699 for the second.

Compared with NC(C(=O)O)C(O)C(=O)O (racemic) [DL-threo-beta-hydroxyaspartic acid], N[C@@H](CCCC(=O)O)C(=O)O [L-2-aminoadipic acid] is lower in cFRET/donor change: -0.112 for the first, -0.139 for the second.

Going from Cc1cc2c(cc1Cl)N(C(=O)Nc1ccc(Oc3cccnc3C)nc1)CC2 to Cc1cc2c(cc1Cl)N(C(=O)Nc1cccc3ncccc13)CC2, the cFRET/donor change rises from -1.37 to -0.136.

First: Cn1ccc2cc3c(cc21)CCN3C(=O)Nc1cccnc1
Second: Cc1cc(Nc2ncc3cc(-c4c(Cl)cccc4Cl)c(=O)n(C)c3n2)ccc1F
The cFRET/donor change of the first is lower: -0.716 for the first, -0.253 for the second.

Compared with C[C@H](CCC(=O)NCCS(=O)(=O)O)[C@H]1CC[C@H]2[C@@H]3[C@H](O)C[C@@H]4C[C@H](O)CC[C@]4(C)[C@H]3C[C@H](O)[C@]12C [Sodium Taurocholate hydrate], COc1ccc2c(c1)CC[C@@H]1[C@@H]2CC[C@]2(C)[C@@H](NCCCCCCN3C(=O)CCC3=O)CC[C@@H]12 is higher in cFRET/donor change: 0.0638 for the first, 0.325 for the second.

First: CCCCC#Cc1nc(NC)c2ncn([C@@H]3O[C@H](CO)[C@@H](O)[C@H]3O)c2n1
Second: OC[C@H]1O[C@@H](n2cnc3c(N[C@H]4CCC[C@@H]4O)ncnc32)[C@H](O)[C@@H]1O
The cFRET/donor change of the first is lower: 0.242 for the first, 0.476 for the second.

First: CC(N)=NCCCC[C@H](N)C(=O)O [L-N6-(1-Iminoethyl)lysine hydrochloride]
Second: CCOC(=O)[C@@H](N)Cc1ccc(O)c(O)c1 [L-Dopa ethyl ester]
The cFRET/donor change of the first is higher: -0.0938 for the first, -0.101 for the second.

Going from O=C1N=C(O)NC1(c1ccccc1)c1ccccc1 [Phenytoin sodium] to Cc1ccc(O)c(N=Nc2ccccc2)n1, the cFRET/donor change rises from 0.149 to 0.375.

Going from CCN(CC)CCOc1ccc(Nc2ncc3cc(-c4c(Cl)cccc4Cl)c(=O)n(C)c3n2)cc1 to CN(c1ccccc1CNc1nc(Nc2ccc3c(c2)CC(=O)N3)ncc1C(F)(F)F)S(C)(=O)=O, the cFRET/donor change rises from -5.45 to 0.036.

Going from CN1Cc2sccc2C(c2ccc(O)c(O)c2)C1 (stereo unspecified) to O=C1c2c(O)cc(O)cc2O[C@H](c2ccc(O)c(O)c2)[C@H]1O (racemic) [(±)-Taxifolin], the cFRET/donor change falls from 0.596 to 0.226.

First: NS(=O)(=O)C#Cc1ccccc1 [Pifithrin-mu]
Second: Nc1nc(=O)c(Br)c(-c2ccccc2)[nH]1 [Bropirimine]
The cFRET/donor change of the first is higher: 0.551 for the first, -0.0226 for the second.

Going from O=C(O)/C=C/c1cnc[nH]1 [4-Imidazoleacrylic acid] to NCC=CC(=O)O (stereo in doubt) [cis-4-Aminocrotonic acid], the cFRET/donor change rises from 0.18 to 0.532.

Compared with Clc1ccc2c(c1)N=C(N1CCNCC1)c1ccccc1N2 [N-Desmethylclozapine], c1ccc2c(c1)CC(N1CCN(c3cccc4c3OCCO4)CC1)C2 is lower in cFRET/donor change: 0.316 for the first, 0.201 for the second.

First: O=C(CCSCc1ccco1)NNC(=O)N1Cc2ccccc2Oc2ccc(Cl)cc21
Second: CCN(CC)C(C)CN1c2ccccc2Sc2ccccc21 (stereo unspecified) [Ethopropazine hydrochloride]
The cFRET/donor change of the first is higher: 0.36 for the first, -0.00468 for the second.

Going from CC1(C2CCCC2)Cc2cc(OCC(=O)O)c(Cl)c(Cl)c2C1=O (stereo unspecified) to Cc1cc(NC2CCCCC2)nc(-n2nc(C)cc2C)n1, the cFRET/donor change rises from 0.0296 to 0.569.

First: O=P(O)(O)C(O)(Cn1ccnc1)P(=O)(O)O [Zoledronic acid monohydrate]
Second: COc1cccc(OC)c1-c1cc(C(=O)NC2(C(=O)O)C3CC4CC(C3)CC2C4)nn1-c1ccc(C(=O)N(C)CCCN(C)C)cc1C(C)C (stereo unspecified)
The cFRET/donor change of the first is higher: 0.239 for the first, 0.153 for the second.

Going from CO[C@H]1C[C@@H]2CC[C@@H](C)[C@@](O)(O2)C(=O)C(=O)N2CCCC[C@H]2C(=O)O[C@H]([C@H](C)C[C@@H]2CC[C@@H](OC(=O)C(C)(CO)CO)[C@H](OC)C2)CC(=O)[C@H](C)/C=C(\C)[C@@H](O)[C@@H](OC)C(=O)[C@H](C)C[C@H](C)/C=C/C=C/C=C/1C [Temsirolimus] to COc1ccc(CCNc2nc(N3CCc4cc(OC)c(OC)cc4C3)c3cc(OC)c(OC)cc3n2)cc1OC, the cFRET/donor change rises from -0.55 to 0.14.

Going from COc1ccc2[nH]c([S@@+]([O-])Cc3ncc(C)c(OC)c3C)nc2c1 [Esomeprazole magnesium dihydrate] to COCCOc1cc2ncnc(Cl)c2cc1OCCOC, the cFRET/donor change falls from 0.951 to 0.0633.

First: CCOC(=O)c1ccc(C#Cc2ccc3c(c2)C(C)(C)CCS3)nc1 [Tazarotene]
Second: CC(C)[N+]1(C)[C@@H]2CC[C@H]1C[C@@H](OC(=O)C(CO)c1ccccc1)C2 (stereo partly specified) [Ipratropium bromide]
The cFRET/donor change of the first is higher: 0.454 for the first, 0.299 for the second.

Compared with c1cnc2cc3c(cc2n1)[C@@H]1CNC[C@H]3C1 [Varenicline tartrate], Nc1ccc(-c2nc3ccc(-c4nc5ccc(N)cc5[nH]4)cc3[nH]2)cc1 is lower in cFRET/donor change: 0.22 for the first, -0.494 for the second.

Compared with Cc1ccc(S(=O)(=O)/C=C/C#N)cc1, O=C1/C(=C/c2cccs2)CC/C1=C\c1cccs1 is higher in cFRET/donor change: 0.324 for the first, 0.584 for the second.

Going from NC(N)=NCc1cccc(I)c1 [m-Iodobenzylguanidine hemisulfate] to C=CC1=C(C)c2cc3[nH]c(cc4nc(cc5[nH]c(cc1n2)c(C)c5CCC(=O)O)C(CCC(=O)O)=C4C)c(C)c3C=C [Protoporphyrin IX disodium], the cFRET/donor change rises from -0.0455 to 3.12.

With C[N+](C)(C)CCO.[Br-] [Choline bromide] the cFRET/donor change was 0.313.
